Test results from the supplement of paper PMC10941209.
A number with no mark means an inactive call.

Test system: Toxoplasma gondii RH 2F1 tachyzoites (intracellular in HFF)
Assay: parasite survival relative to DMSO control; higher = less antiparasitic activity, active = 20 or less
Conditions: 1 µM; 72 h
Summary of the method: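 Toxoplasma gondii RH-2F1 tachyzoites expressing β-galactosidase (5 × 10^3 per well) were used to infect HFF cells at 5 × 10^3 cells/well in 96-well plates for 3 h in D2 medium. Cells then received compound at 1 μM for 72 h at 37°C in 5% CO2, were lysed for 15 min, and were given CPRG, with absorbance at 570 nm read after 30 min. Survival denotes this signal as a percentage of DMSO-treated infected controls. Each value reflects 2 or more biological replicates.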

SMILES | parasite survival
C(=C\c1nc2ccccc2[nH]1)/c1ccc2c(c1)OCO2 | 22.1%
CN1CCN(c2ccc3[nH]c(-c4ccc5[nH]c(-c6ccc(O)cc6)nc5c4)nc3c2)CC1 | 35.3%
COc1ccc2sc3c(c2c1)NC(C)CNC3=O (configuration not stated) | 6.94% (active)
Cc1c(CN(C)C(=O)/C=C/c2cnc3c(c2)C(C)(C)C(=O)N3)oc2ccccc12 | 54.1%
COc1cc(NS(=O)(=O)c2ccc(C)cc2)c2ncccc2c1 | 2.97% (active)
O=C1c2cccc3cccc(c23)C(=O)N1CC1CO1 (configuration not stated) | 51.9%
N[C@H]1CCC[C@H]1C(=O)O | 78.4%
CCOC(=O)N[C@@H]1CC[C@@H]2[C@@H](C1)C[C@H]1C(=O)O[C@H](C)[C@H]1[C@H]2/C=C/c1ccc(-c2cccc(F)c2)cn1 | 23%
NC(=O)c1cnccn1 | 52.5%
C[C@@H](NC(=O)c1ccccc1-c1ccccc1)B(O)O | 43.9%
O=[N+]([O-])/C(Br)=C/c1ccc(Br)o1 | 26.6%
Cc1nc(N(C)C(=O)Cc2ccc(-c3ccccn3)cc2)sc1S(N)(=O)=O | 72.8%
Cc1ccc(NC(=O)c2cc(Cl)ccc2O)cc1 | 42.3%
COc1ccc(C[C@@H](C)[C@@H](C)Cc2ccc(OC)c(OC)c2)cc1OC | 77.7%
Nc1nc2c(Cc3cccnc3)c[nH]c2c(=O)[nH]1 | 72.8%
CN(C)CCNC(=O)c1cccc2cccnc12 | 62%
CC(C)(C)c1ccc(C(Cn2cccc(C(F)(F)F)c2=O)NC2Cc3ccccc3C2)cc1 (configuration not stated) | 51.5%
